# An excerpt weighted towards active compounds, which were near 19% of everything screened.
# IL1B secr inh: blocks inflammasome-driven IL-1 beta release | THP-1 LPS/ATP IL-1B secretion, AlphaLISA, 16 h; stronger effect = lower value | activity change, % at 57.5 µM | 360,000 tested, 4.7% active; in the data active means activity change below about -50%; inconclusive means mostly about -30% to -49%
#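 Secreted IL-1B measured by AlphaLISA bead assay after 16 h compound exposure of THP-1 cells; compounds (final up to 57.5 uM) added 1 h before LPS (250 ng/mL) and ATP (1.25 mM) stimulation; lower signal means less secretion.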
# TDP1 cell noCPT: qHTS for Inhibitors of human tyrosyl-DNA phosphodiesterase 1 (TDP1): qHTS in cells in absence of CPT; DT40 Tdp1-/- hTDP1 cells, no CPT, ATP luminescence, 48 h; Potency, µM (series often up to 46.2 µM), without a hit: at the highest dose activity change, negative = growth inhibition, most hits filed as inhibitors; 420,000 tested, 15% active; further: potency means the concentration at half of the fitted maximal effect; nearly all actives have a fitted effect of over 55% in size
#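 Growth kinetics read by CellTiter-Glo luminescence after ≥48 hr at 37 °C. Cells: DT40 Tdp1-/- stably carrying human TDP1, 400 per well, compound exposure in the absence of CPT (DMSO vehicle).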
# DT40 TDP1 CPT: growth inhibition of DT40 Tdp1-/-;hTDP1 cells with camptothecin (screen for TDP1 inhibitors); chicken DT40 Tdp1-/-;hTDP1 cells + 20 nM CPT, ATP luminescence, 48 h; Potency, µM (series often up to 46.2 µM), for the others: top-dose activity change, negative = growth inhibition, usual class: inhibitors; 420,000 tested, 12% active; AID 686979; further: potency means the concentration at half of the fitted maximal effect; nearly all actives have a fitted effect of over 55% in size
#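 Chicken DT40 Tdp1-/- cells complemented with human TDP1, 400 cells/well, exposed to compounds plus 20 nM camptothecin for at least 48 h at 37 C; viability read as ATP content by CellTiter-Glo luminescence.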
# HT1080 IDH1KD tx: toxicity to HT-1080 IDH1 knockdown cells (counter line); HT-1080 IDH1 knockdown viability, ATP luminescence, 48 h; Potency, µM (top dose mostly 46.1 µM), inactives show at the top dose activity, negative = toxicity, hits mostly cytotoxic; 360,000 tested, 2% active;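 further: potency means the concentration at half of the fitted maximal effect; 0% = DMSO wells and -100% = cell-free medium wells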
#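 Using the IDH1-knockdown HT-1080 line run in the same batch and compound series as the NT line, viability after 48 h at 37 °C was determined by CellTiter-Glo luminescence and expressed as % activity.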
# HT1080-NT tox: kills 2HG-producing HT-1080-NT fibrosarcoma cells; HT-1080-NT fibrosarcoma viability, CellTiter-Glo ATP luminescence, 48 h; Potency, µM (highest dose often 46.1 µM), inactives show at the highest dose activity, negative = less viability, most hits filed as cytotoxic; 360,000 tested, 1.6% active;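 further: NT is the 2HG producing partner of a matched IDH1 knockdown line; potency means the concentration at half of the fitted maximal effect; 0% = DMSO-treated cells and -100% = media-only wells without cells; nearly all actives have a fitted effect of over 55% in size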
#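 Fibrosarcoma NT cells, 750 per well in 5% FBS RPMI, were exposed to compound for 48 hours. Viability: CellTiter-Glo luminescence.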
# * = called active by the depositor; ? = inconclusive; · = not tested or not shown. Unless noted, the call rests on the fitted dose curve; in most records, active means well fitted curve in the direction sought with a large enough effect; inconclusive means small, poorly fitted or top-dose-only effect, or another doubt; inactive means no such curve, though single readings can be large; an effect the other way counts as inactive or inconclusive. Unless noted, on the % scale 0 is the no-effect control and ±100 the full control effect.
SMILES,IL1B secr inh,TDP1 cell noCPT,DT40 TDP1 CPT,HT1080 IDH1KD tx,HT1080-NT tox
COc1cccc(CNC(=O)[C@@H](C)N2C(=O)N3CCc4c([nH]c5ccc(OC)cc45)C3(C)C2=O)c1 (stereo not given in full),8,16µM*,15µM*,0%,-3%
COc1ccccc1NC(=O)CN1CCN(CC(=O)Nc2cc(NC(C)=O)ccc2OC)CC1,-21,?,?,5%,4%
Nc1nc(=O)n(C2CC(O)C(CO)O2)cc1F (stereo not given),18,?,?,5.2µM*,-20%
O=C(Nc1ccccc1)C(c1ccccc1)C1CCCC1 (stereo not given),-91*,-22%,-6%,-3%,-7%
COc1ccc(SCCN2CC[C@@H](NC(=O)OCc3ccccc3)CCC2=O)cc1,-2,?,?,-12%,-12%
Clc1ccc2nc(-c3ccc(Cl)nc3)[nH]c2c1,-68*,?,?,-29%,-16%
OC[C@H]1OC(O)[C@H](O)[C@@H]1O (stereo not given in full),-6,12%,10%,14%,?
COc1cc(Cn2c3ccc(NC(=O)CCc4ccc(O)cc4)cc3c(=O)n2C)ccc1F,0,21µM*,?,?,?
Cc1nncn1-c1ccc(C(=O)Nc2cc(F)ccc2F)cc1,·,-28%,3%,·,·
COC(=O)c1cc(-c2c(C)oc3cc(OC(C)C)ccc3c2=O)c(C)o1,-6,15µM*,15µM*,0%,6%
Cc1cccc(NC(=O)CN(c2ccc(C(C)C)cc2)S(=O)(=O)c2c(C)nn(C)c2C)n1,-6,?,-5%,-8%,-12%
Cc1nc2cccnc2n1-c1cccc(C(=O)N2CCN(c3cccc(Cl)c3)CC2)c1,·,4.6µM*,4.1µM*,·,·
Cc1ccc(Cc2c(-c3ccccc3)nc3cc(C)c(Br)c(C)n23)cc1,22,?,?,-3%,-10%
CC(C)C[C@H](NC(=O)Nc1ccc(Oc2ccccc2)cc1)C(=O)O,13,-14%,-17%,1%,2%
CN(CCCNC(=O)CSc1cc(=O)n(C)c2cc(Cl)ccc12)Cc1ccccc1,?,-19%,?,21µM*,?
Cc1ccc(Cl)cc1NC(=O)c1cccc(OC(F)F)c1,-5,-23%,-27%,-11%,-10%
Cc1occc1C(=O)Nc1nnc(-c2cccs2)s1,-18,-15%,40%,?,9%
COc1ccccc1NC(=O)c1ccc(CSc2ccccc2)o1,0,-19%,?,15%,-1%
COc1ccc(C2Nc3ccccc3C(=O)N2Cc2ccco2)cc1OC (stereo not given),·,22µM*,8.9µM*,·,·
Cc1cc2nc(C(C)(C)C)c(Cc3ccccc3)n2c(C)c1Br,64,?,?,-1%,1%
CC(OC(=O)c1cc(=O)[nH]c2ccccc12)C(=O)N1C(C)CCCC1C (stereo not given),-11,-18%,?,18%,4%
CS(=O)(=O)N(CC(=O)NCc1ccncc1)Cc1ccc(Cl)cc1,-10,-27%,7%,13%,6%

# Assay outcomes as filed in PubChem BioAssay.
